From PubChem BioAssay (NCI)
About 83,000 compounds went through this panel and 20% of them were active in at least one assay; those are over-represented in the sample as a whole.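 Testing used 96-well plates and a 48-hour single-concentration exposure. Example: -40 means 40% of the starting cells died.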 The source made the active and inactive calls.

Tested on: SNB-19 CNS
Test: NCI-60 one-dose screen, 48 h (100 = growth as untreated, 0 = no growth, -100 = all killed)
Conditions: 10 µM unless noted
Description: Growth inhibition of the SNB-19 human tumor cell line is measured as a screen for anti-cancer activity. Cells are grown in 96 well plates and exposed to the test compound for 48 hours. Compounds are tested at a single concentration, which is 10^-5 M for most compounds. The reported endpoint is percent growth (GI% or GIPRCNT), where numbers from 0 - 100% represent growth inhibition, and numbers from -100% - 0 represent cell death. For example, a value of 40 represents 60% growth inhibition. A value of 0 means no net growth occurred over the course of the experiment. A value of -40 indicates 40% of cells at the beginning of the experiment died by the end of the experiment. A value of -100 means all cells are dead at the end of the experiment.
NCI-60 Human Tumor Cell Lines Screen was performed using the standard one-dose NCI protocol, which is described in more detail at https://dtp.cancer.gov/discovery_development/nci-60/default.htm.
Compounds with GIPRCNT values below 10 were considered active. Activity score was based on GIPRCNT using the following formula: […]
Score is 0 for GIPRCNT values of 100 or above, 50 for GIPRCNT values of 0, and 100 for GIPRCNT values of -100.

| Compound | growth |
| --- | --- |
| Brc1ccsc1Br | 106% (inactive) |
| O=C(O/C(=C/c1ccccc1)C(F)(F)F)c1ccccc1 | 110% (inactive) |
| CC1(C)CN(CCNc2nccc(-c3c(-c4cccc(O)c4)nc4sccn34)n2)S(=O)(=O)N1 | 87.8% (inactive) |
| O=C(/C=C/c1ccco1)c1ccccc1O | 102% (inactive) |
| O=C1SCN(Cc2ccccc2)CN1Cc1ccccc1 | 108% (inactive) |
| CCCCOc1nc2ccccc2cc1/C=C/c1cc(/C=C/c2cc3ccccc3nc2OCCCC)n(-c2ccccc2)n1 | 97.3% (inactive) |
| CC(C)N(C(=S)SSC(=S)N(C(C)C)C(C)C)C(C)C | 109% (inactive) |
| COc1ccc(-n2nc(C(=O)Nc3ccc(F)cc3)nc2-c2cc(OC)c(OC)c(OC)c2)cc1 | 92.3% (inactive) |
| CCCCCCCCN=C(NCCCCCCCC)SCc1cccc2ccccc12 | -88.4% (active) |
| C[Si](C)(C)C(c1ccccc1)c1ccccc1 | 111% (inactive) |
| COc1cccc(-c2nc3sccn3c2-c2ccnc(NCCN3CCCNS3(=O)=O)n2)c1 | 127% (inactive) |
| COc1cc2ncnc(Nc3ccc(S(=O)(=O)Nc4cc(C)on4)cc3)c2cc1OCCCN1CCN(c2ccc([N+](=O)[O-])cc2)CC1 | 100% (inactive) |
| COc1cc(C2C(C#N)=C(N)Oc3cc4c(cc32)OCO4)cc2c1OCO2 (stereo not given) | 45.7% (inactive) |
| O=C(O)C(CCc1ccccc1)NCc1ccccc1 (stereo not given) | 97.5% (inactive) |
| CCOC(OCC)c1cnc2nc(NC(C)=O)[nH]c(=O)c2n1 | 99.4% (inactive) |
| C=CC(=O)N1CN(C(=O)C=C)CN(C(=O)C=C)C1 | 107% (inactive) |
| COc1cc2c(=O)n(CCCN(C)C)c3c4cc[nH]c4ncc3c2cc1OC | 36.6% (inactive) |
| COc1ccc(CNc2c3ccccc3nc3ccccc23)cc1F | 28% (inactive) |
| COc1cc(-c2nc(-c3ccc(-c4nc5ccc(F)cc5[nH]4)cc3)no2)cc(OC)c1OC | 73.1% (inactive) |
| c1ccc(CCn2cccc2)nc1 | 105% (inactive) |

| Compound | growth |
| --- | --- |
| COc1ccc2c(c1)sc1nc(-c3ccccc3)c(-c3cccc4ccccc34)n12 | 29.8% (inactive) |
| C/C(=N\Nc1ccc([N+](=O)[O-])cn1)c1ccc(N)cc1 | 95.9% (inactive) |
| O=C1OC(/C=C/c2ccccc2)=NC/1=C/c1ccccc1[N+](=O)[O-] | 104% (inactive) |
| CC(C)CCSc1nc(-c2ccc(F)cc2)c(C#N)c(N2CCCCC2)n1 | 102% (inactive) |
| CC1(C)CC(=O)c2cc3c(N)c(C(=O)Nc4ccc(Cl)cc4)sc3nc2C1 | 114% (inactive) |
| O=C(Nc1ccc(Cl)cc1)c1cc(-c2ccc(Cl)cc2)c2sc(=O)[nH]c2n1 | 8% (active) |
| CC(C)CCSc1nc(Nc2ccccc2)c(C#N)c(-c2ccc(F)cc2)n1 | 53% (inactive) |
| COc1cc(C2CC(c3ccc(C)cc3)=NN2C=O)ccc1Oc1nc2c(c(=O)n(C)c(=O)n2C)n1C (stereo not given) | 67.2% (inactive) |
| O=C1OCC2=C1C(c1ccccc1)c1cc3c(cc1N2CCO)CCC3 (stereo not given) | -12.2% (active) |
| O=C(Nc1cccc(N=Cc2c(O)ccc3ccccc23)c1)c1ccccc1 | 101% (inactive) |
| Cc1ccc([C@H]2c3[nH]c4ccccc4c3C[C@H]3C(=O)N(CCCCCCC(=O)NO)CC(=O)N23)cc1 | 52.5% (inactive) |
| O=[N+]([O-])c1ccc(N/N=C/c2ccccc2O)nc1 | 56.2% (inactive) |
| CCn1c(=O)c(C(=O)NCCCO)c(O)c2ccccc21 | 102% (inactive) |
| CCCCOc1nc2ccc(C)cc2cc1/C=C/C(=O)/C=C(O)/C=C/c1cc2cc(C)ccc2nc1OCCCC | 96.2% (inactive) |
| Fc1ccc(-c2cnc3nonc3n2)c(F)c1 | 92.5% (inactive) |
| CCN1C(=O)N(CC)C2C1N=C(SC)N2/N=C/C=C/c1ccccc1OC (stereo not given) | 15.4% (inactive) |
| CC(C)(C)[Si](C)(C)OC1[C@@H](O[Si](C)(C)C(C)(C)C)[C@@H](CNC(=O)NC(=O)NC(=O)CCl)O[C@H]1n1cnc2c(NC(=O)Nc3ccccc3)ncnc21 (stereo not given in full) | 99.5% (inactive) |
| O=C(c1ccccc1)C1OC1C(=O)c1ccccc1 (stereo not given) | 92.9% (inactive) |
| COc1cc(NCC(O)CN(CC(C)C)CC(C)C)c2ncccc2c1 (stereo not given) | 90.1% (inactive) |
| CC(C)(C)c1nn(-c2ccccc2)c2c1C(=O)CSC(c1ccccc1Cl)N2 (stereo not given) | 39.8% (inactive) |
